# HGIII-sPLA2 inh: Inhibits HGIII-sPLA2 liposome hydrolysis, primary screen. inhibition, % at 12.2 µM. actives 0.56% (n = 370,000). QFRET BODIPY PC-A2 liposome hydrolysis, fluorescence. AID 743126. Q9NZ20;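 active means inhibition above mean plus 3 SD of compounds lying within the high and low control bounds, cut at about 19% in these data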;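 further: 0% = median of test compound wells and 100% = no enzyme DMSO wells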
# Target sequence (Q9NZ20 whole entry, looked up): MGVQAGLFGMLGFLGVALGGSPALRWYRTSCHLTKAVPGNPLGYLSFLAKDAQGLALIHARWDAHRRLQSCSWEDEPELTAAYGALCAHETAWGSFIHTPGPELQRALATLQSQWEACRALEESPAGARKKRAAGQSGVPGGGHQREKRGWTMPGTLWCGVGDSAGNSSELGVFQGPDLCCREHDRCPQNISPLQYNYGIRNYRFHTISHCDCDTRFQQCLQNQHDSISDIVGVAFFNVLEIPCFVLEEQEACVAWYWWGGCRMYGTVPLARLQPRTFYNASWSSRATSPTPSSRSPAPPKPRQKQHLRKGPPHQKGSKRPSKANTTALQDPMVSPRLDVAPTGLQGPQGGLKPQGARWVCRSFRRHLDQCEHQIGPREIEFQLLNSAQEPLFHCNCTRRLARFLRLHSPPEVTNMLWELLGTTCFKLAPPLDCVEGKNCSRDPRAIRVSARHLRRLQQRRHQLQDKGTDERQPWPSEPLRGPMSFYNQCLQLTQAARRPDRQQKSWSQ
# bovine MsrA act: bovine methionine sulfoxide reductase A activation; purified bovine MsrA, absorbance read-out; activation, % at 10.6 µM; actives 0.3% (n = 360,000); in the data active means activation above about 7.5%;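 further: 0% = vehicle and 100% = reference activator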
# MsrA inhibitor: bovine MsrA inhibition | purified bovine MsrA, absorbance read-out | inhibition, % at 15.5 µM | actives 0.75% (n = 360,000) | AID 651718; in the data active means inhibition above about 4.5%;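 further: 0% = vehicle wells with enzyme and 100% = reference inhibitor wells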
# rCAG binder: r(CAG) repeat RNA binding. TO-PRO-1 dye displacement fluorescence. inhibition, % at 3 µM. actives 1.3% (n = 370,000);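 active means inhibition above the plate cutoff, the mean of all test compounds on that plate plus 3 SD, cut at about 35% in these data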;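 further: 0% = DMSO alone and 100% = 100 µM mitoxantrone as full dye displacement; higher means more dye released from RNA so lower well fluorescence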
# PG9 Ab binder: binds the HIV-1 gp120 antibody PG9. TR-FRET gp120-PG9 antibody binding. actives 0.43% (n = 360,000). inhibition, % at 6.7 µM. AID 624416; in the data active means inhibition above about 8.5%
# sPLA2 confirm: human GIII-sPLA2 inhibition, confirmation; recombinant hGIII-sPLA2, BODIPY PC-A2 QFRET fluorescence; actives 34% (n = 2,000); shares compounds with HGIII-sPLA2 inh; inhibition, % at 12.2 µM;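 active means mean inhibition across triplicates above the hit cutoff set in the earlier primary screen, cut at about 19% in these data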;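 further: 0% = enzyme with DMSO and 100% = DMSO wells lacking enzyme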
# BODIPY interf: counter-screen for HGIII-sPLA2 inhibitors: 535nm fluorescence interference | shares compounds with HGIII-sPLA2 inh | BODIPY FL product fluorescence interference, QFRET | inhibition, % at 12.2 µM | actives 8.5% (n = 2,000);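 active means average inhibition above the solvent-only control mean plus 3 SD, cut at about 6% in these data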;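 further: 0% = DMSO with substrate plus product and 100% = DMSO with substrate alone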
# 535nm interf DR: 535nm optical interference dose response, HGIII-sPLA2 counter-screen. IC50, µM. AID 743455. BODIPY FL product fluorescence interference, cell-free. 240 tested, under 10 active. shares compounds with HGIII-sPLA2 inh;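 active means IC50 at or below 10 µM; inactive means IC50 above 10 µM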
# * hit, by the source's call; · = no result given. In the library only some 3.2% were active in any assay of this set; here they are far more common.
SMILES,HGIII-sPLA2 inh,bovine MsrA act,MsrA inhibitor,rCAG binder,PG9 Ab binder,sPLA2 confirm,BODIPY interf,others
N#CCC[C@H]1CC[C@]2(CCCN(C(=O)c3ccccc3)C2)O1,19*,·,·,2,·,0,-3,
O=C(OCC#CCSc1nnc(-c2cccc3ccccc23)o1)c1ccc(SC(F)(F)F)cc1,1,·,·,·,·,·,·,
CCn1ncc(Cl)c1C(=O)NC(C)c1ccccc1 (stereo not given),21*,-3,1,-6,0,0,-6,
O=C(OCc1cn(Cc2cccc(F)c2)nn1)N1CCOCC1,7,·,·,2,·,·,·,
O=C(CSCCO)Nc1cccc(C(F)(F)F)c1,3,-3,1,-2,3,·,·,
Cc1cc(N(C)C)ccc1N=Nc1ccc2ncccc2c1,23*,-1,1,10,0,23*,2,
CC(C)N1CCCCC(NC(=O)c2ccc(F)cc2)C1=O (stereo not given),1,·,·,-1,·,·,·,
COc1ccc(CNS(=O)(=O)CC2NCCc3ccccc32)cc1 (stereo not given),0,·,·,-1,·,·,·,
CCOc1ccc(C2/C(=C(\O)c3ccc(OC)c(OC)c3)C(=O)C(=O)N2c2cc(C)on2)cc1OC (stereo not given),-6,-4,4,12,0,·,·,
O=C(O)c1ccccc1C(=O)Nc1ccc(Nc2ccccc2)cc1,8,-3,1,16,0,·,·,
COc1ccccc1N1CCN(N=Cc2ccccc2Br)CC1,19*,·,·,0,·,7,-9,
CCCn1nc(NS(C)(=O)=O)c2cc3cccc(C)c3nc21,-1,2,1,14,-1,·,·,
CCCS(=O)(=O)c1c(S(=O)(=O)CCC)c2cnccn2c1C(=O)c1ccc(F)cc1,19*,-4,1,-5,-2,3,-10,
CC(C)(C)NC(=S)NCCc1ccccc1,20*,-3,-1,-2,-2,24*,-5,
O=C(O)C(Cc1ccccc1)N1C(=O)/C(=C/c2cccnc2)SC1=S (stereo not given),17,-5,2,16,0,·,·,
C[C@@H]1CN([C@H](C)CO)C(=O)CCCn2nncc2CO[C@H]1CN(C)C(=O)c1ccc(N2CCN(C)CC2)cc1,19*,-5,1,3,-1,-7,-12,
COCCN1C[C@@H](CO)O[C@@H](n2cnc3c(N4CCCC4)ncnc32)C1,20*,-5,0,1,1,1,-2,
COc1ccc(CN2C[C@@H](CO)O[C@@H](n3cnc4c(N5CCOCC5)ncnc43)C2)cc1,20*,0,1,2,1,-4,-19,
Cc1ccc(NC(=S)NNC(=O)c2nn(C)c(C)c2Cl)cc1,38*,-1,0,10,0,48*,1,535nm interf DR=>122
O=C(COc1coc(CN2CCN(c3cccc(Cl)c3)CC2)cc1=O)NC1CCCC1,-1,-4,1,-4,-3,·,·,
O=C(O)c1ccccc1C(=O)Nc1ccc(S(=O)(=O)NC2CCCCC2)cc1,20*,-3,1,-2,2,3,-3,
NC(=O)C1(Nc2ccc(-c3ccc(Br)cc3)cc2)CCCC1,20*,-6,1,2,6,12,3,
Nc1c2ccccc2nc2ccccc12,-1,-3,0,7,0,·,·,
CCS(=O)(=O)N1CCC(C(=O)NCc2cccnc2)CC1,20*,-2,0,-3,-2,-2,-2,
CCC(C)NC(=O)CNc1nnnn1-c1ccccc1 (stereo not given),-2,·,·,2,·,·,·,
SMILES,HGIII-sPLA2 inh,bovine MsrA act,MsrA inhibitor,rCAG binder,PG9 Ab binder,sPLA2 confirm,BODIPY interf,others
CC1(C)Cc2nc3sc(C(=O)NCCCO)c(N)c3cc2CO1,21*,0,0,-3,-1,-1,-4,
CCCCC(=O)Nc1ccc(C(=O)NNC(=S)NC(=O)c2ccco2)cc1,20*,-1,2,21,-1,24*,-13,
CC(C)NC(=O)c1ccccc1NC(=O)/C=C/c1cccc([N+](=O)[O-])c1,23*,2,1,-1,0,-3,4,
O=C(O)c1cccc(NC(=S)N/N=C/c2cccc(O)c2)c1,-3,-1,1,4,-4,·,·,
COc1ccccc1-c1cc2c(c3c1ccn3C)C1CCC2C1 (stereo not given),22*,-7,1,3,-1,4,-3,
Cc1cc(C(=O)NNC(=S)Nc2cccc(C(F)(F)F)c2)nn1C,47*,-1,1,7,-2,42*,2,535nm interf DR=>122
CCOC(=O)c1c(CSC(=N)N)n(-c2ccc(C)cc2)c2cc(Br)c(OC(C)=O)cc12,26*,-1,-1,12,-2,11,-13,
CCCCCCCCN1C(=O)[C@@H](CC(=O)NCc2ccc(C)o2)C[C@@]2(C(=O)OC)C1=C[C@H](COCc1ccccc1)O[C@@H]2C,-15,·,·,7,·,·,·,
CCOC(=O)Nc1sc2c(c1C(=O)OCC)CCC2,8,-3,1,5,0,·,·,
CCc1c(-c2n[nH]c(=S)n2Cc2ccccc2)csc1C,20*,-2,0,7,0,33*,3,535nm interf DR=>122
Cn1cccc1CC(=O)NNC(=S)Nc1ccccc1Cl,25*,-6,0,15,-3,29*,-3,535nm interf DR=>122
O=C(O)CCCNC(=O)CCCNC(=O)C(c1ccccc1)c1ccccc1,13,-1,0,1,2,·,·,
O=C(NCCCn1ccnc1)c1ccc(Cl)cc1,21*,-10,-1,-3,-1,-4,-6,
O=[N+]([O-])c1ccc(NCCNS(=O)(=O)c2ccccc2)cc1,-5,-4,0,-2,0,·,·,
Oc1ccc(Cl)cc1/C=C/c1ccc2cccc(O)c2n1,-8,-1,1,32,0,·,·,
COCC(=O)Nc1ccc(S(=O)(=O)Nc2nccs2)cc1,1,-3,0,4,-1,·,·,
OC[C@@H]1CN(CCN2CCOCC2)C[C@H](n2cnc3c(Nc4ccccc4)ncnc32)O1,-7,-4,-1,1,0,·,·,
O=C(NNC(=O)c1cc2ccccc2cc1O)Nc1ccc(Br)cc1,31*,-5,1,28,-2,31*,6.2*,
O=C(CCN1C(=O)S/C(=C\c2cccs2)C1=O)Nc1nccs1,2,0,1,1,1,·,·,
COc1cc(/C=C/c2[nH]c(=O)[nH]c(=O)c2[N+](=O)[O-])ccc1OCCC(C)C,1,-4,2,4,2,·,·,
N=c1n(CCN2CCCCC2)c2ccccc2n1CC(O)c1ccco1 (stereo not given),21*,1,0,4,2,-1,-21,

# Source: PubChem BioAssay (The Scripps Research Institute Molecular Screening Center)
